p47phox inh: inhibitors of human p47phox binding; p47phox/p22phox peptide binding, fluorescence polarization, 2 h; 0.53% of 220,000 active; inhibition, % at 24.7 µM;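 active = inhibition above about 30%, limit read from the data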
Furin inh: human furin inhibition; AID 463115; P09958; purified furin, fluorogenic substrate cleavage; inhibition, % at 20 µM or 30 µM; 0.061% of 220,000 active; in the data active = inhibition above about 25%
HSV augment: increases HSV replication in cells. 0.005% of 220,000 active. HSV replication augmentation in cells, fold increase. maximum fold increase; in the data active = maximum fold increase above about 1.5; tested in PC3 cells
Wee1 degr inh: inhibitors of human Wee1 degradation. HeLa Luc-Wee1K328M stability, luciferase luminescence; 100% = proteasome inhibitor MG132 effect. P30291. reporter increase, % at 5 µM. 1.2% of 220,000 active. AID 1321;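 active = activation above the mean of all tested compounds plus 3 SD, set per screening run, cut at about 8.8% in these data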;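 note: cells exposed to compound for 20 h before luminescence read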
Target sequence (P30291 whole entry K328M): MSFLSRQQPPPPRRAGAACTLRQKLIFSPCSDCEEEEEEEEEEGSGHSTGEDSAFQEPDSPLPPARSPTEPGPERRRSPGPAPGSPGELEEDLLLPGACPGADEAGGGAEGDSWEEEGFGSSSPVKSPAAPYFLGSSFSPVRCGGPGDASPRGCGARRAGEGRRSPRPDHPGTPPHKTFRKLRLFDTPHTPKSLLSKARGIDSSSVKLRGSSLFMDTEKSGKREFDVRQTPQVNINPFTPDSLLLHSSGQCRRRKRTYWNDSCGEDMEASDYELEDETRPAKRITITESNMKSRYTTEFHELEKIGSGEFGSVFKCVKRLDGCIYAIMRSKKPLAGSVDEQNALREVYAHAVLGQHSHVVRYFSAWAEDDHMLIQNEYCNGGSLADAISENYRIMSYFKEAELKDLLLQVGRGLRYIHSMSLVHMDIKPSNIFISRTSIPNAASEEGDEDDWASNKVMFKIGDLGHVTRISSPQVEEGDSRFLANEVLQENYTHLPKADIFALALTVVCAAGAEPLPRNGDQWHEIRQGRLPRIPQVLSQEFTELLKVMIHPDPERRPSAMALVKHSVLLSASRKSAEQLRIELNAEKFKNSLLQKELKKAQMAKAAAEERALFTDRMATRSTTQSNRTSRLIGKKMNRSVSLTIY
PGE2 EP2 inh: EP2 receptor (human) inhibition | P43116 | C6 glioma cells expressing human EP2, cAMP TR-FRET; cells stimulated with saturating PGE2 | inhibition, % at 25 µM | 0.52% of 260,000 active;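 active = percent inhibition above 40 after rounding to a whole number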;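 note: rat C6 glioma host cells with rolipram phosphodiesterase inhibitor present; the protocol text gives 20 µM as final concentration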
EP2 mod: modulators of human EP2 prostaglandin E2 receptor | EP2-expressing cells, cAMP HTRF FRET, PGE2 co-stimulation | induction, % at 25 µM | 0.83% of 260,000 active | AID 940;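 active = compounds whose cAMP rise, as percent of the full-agonist control response, exceeds 60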;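 note: rat C6 glioma line stably carrying human EP2 under a CMV promoter; the protocol text gives 20 µM as final concentration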
Wee1 stab conf: human Wee1 degradation inhibition, confirmation | shares compounds with Wee1 degr inh | HeLa Luc-Wee1K328M degradation, luminescence; vehicle 0%, proteasome-blocked wells 100% | activation, % at 5 µM | 4% of 1,100 active | AID 1410; in the data active = activation above about 8.9%
Each line names hits and unclear results; the compound was inactive in the other large screens (follow-up assays come after a bar, where shown). Hits are enriched below; roughly 2.8% of the tested compounds scored in any of these assays.

COc1ccccc1N(C)S(=O)(=O)c1ccc(C(=O)OCC(=O)Nc2cc(C)on2)cc1	none
NS(=O)(=O)c1ccc(NC(=S)NC(=O)c2cccs2)cc1	Wee1 degr inh 19.2 | Wee1 stab conf inactive
CC(C)CCNC(=O)C(C)N(Cc1ccc(F)cc1)C(=O)c1ccc(CN2CCOCC2)o1 (centres undefined)	none
Cc1csc2sc(-c3ccnc(SCC(=O)NCc4ccccc4)n3)c(C)c12	Wee1 degr inh 14.0 | Wee1 stab conf 21.5
OCCN(Cc1cnn(-c2ccc(F)cc2)c1)Cc1cccs1	none (no result: p47phox inh, Furin inh, HSV augment, Wee1 degr inh)
COc1ccc(NS(=O)(=O)c2cc(NC(=O)c3ccccc3F)ccc2N2CCCC2)cc1	Wee1 degr inh 13.6 | Wee1 stab conf inactive
CCCCN(C(=O)c1ccc2c(c1)OCO2)c1ccccc1	Wee1 degr inh 13.8 | Wee1 stab conf inactive
COc1ccc(C(=O)Nc2ccc(N3CCN(C(=O)C(C)C)CC3)cc2)cc1	none (no result: p47phox inh, Furin inh, HSV augment, Wee1 degr inh)
Cc1cc(C)nc(NS(=O)(=O)c2ccc(NC(=S)NC(=O)c3ccc(F)cc3)cc2)n1	none (no result: p47phox inh, Furin inh, HSV augment, Wee1 degr inh)
Cc1nnc(NC(=O)COc2cc(C)c(Cl)c(C)c2)s1	none (no result: p47phox inh, Furin inh, HSV augment, Wee1 degr inh)
CC(C)CCN1CCN(Cc2ccc(C#CC(C)(C)O)s2)CC1CCO (centres undefined)	Wee1 degr inh 11 | Wee1 stab conf inactive
CCN(CC)S(=O)(=O)c1ccc(-c2nnc(SCC(=O)N3CCCC3)o2)cc1	none (no result: p47phox inh, Furin inh, HSV augment, Wee1 degr inh)
O=C1N(c2ccccc2)C2CS(=O)(=O)CC2N1c1ccc(Br)cc1 (centres undefined)	none
O=S(=O)(c1cccs1)N1CCN(c2ccc(O)cc2)CC1	Wee1 degr inh 22.9 | Wee1 stab conf inactive
O=C(CSc1nnc(CNc2ccc(Cl)cc2)o1)N1CCCCC1	none (no result: p47phox inh, Furin inh, HSV augment, Wee1 degr inh)
CC(C)/C=N/Nc1nc2c(c(=O)n(C)c(=O)n2C)n1C	Wee1 degr inh 11.6 | Wee1 stab conf inactive
CC(=O)c1cccc(NC(=O)N2CCC(c3ccc(C)cc3)C2)c1 (centres undefined)	Wee1 degr inh 14 | Wee1 stab conf inactive
COc1ccc2cc(C3CC(c4ccco4)=NN3S(=O)(=O)c3ccccc3)c(Cl)nc2c1 (centres undefined)	Wee1 degr inh 16.5 | Wee1 stab conf inactive
Cc1ccc(C(=O)NC2CC(C)(C)NC(C)(C)C2)cc1C	Wee1 degr inh 12 | Wee1 stab conf inactive
CCCCn1c(N)c(N(CC)C(=O)c2cc(OC)cc(OC)c2)c(=O)[nH]c1=O	Wee1 degr inh 11 | Wee1 stab conf inactive
Cc1ccn2c(c1)nc(=S)n2C(=O)c1ccccc1	Wee1 degr inh 14.5 | Wee1 stab conf inactive
CCOC(=O)c1c2n(c3ccc(O)cc13)CCC2	Wee1 degr inh 11.1 | Wee1 stab conf inactive
Cc1cc2nc(-c3cccc(NC(=O)c4ccc(Br)o4)c3C)oc2cc1C	Wee1 degr inh 14.2 | Wee1 stab conf inactive
O=C1CNC(=O)N1Cc1ccc(Br)cc1	none
S=c1[nH]nc(Nc2ccc(Cl)cc2)s1	Wee1 degr inh 15.1 | Wee1 stab conf inactive
Cc1cc2cc(C(c3nnnn3C3CCCCC3)N3CCC(O)CC3)c(=O)[nH]c2cc1C (centres undefined)	none (no result: p47phox inh, Furin inh, HSV augment, Wee1 degr inh)
Cc1ccc(C)c(C(=O)NC2CC(C)(C)NC(C)(C)C2)c1	none
COc1cc(SC)ccc1C(=O)Nc1ccc2c(c1)OCO2	Wee1 degr inh 13.0 | Wee1 stab conf inactive
CCCCNc1nc(N)nc(-c2cc(Cl)ccc2O)n1	Wee1 degr inh 14.1, EP2 mod 64.4 | Wee1 stab conf inactive
Cc1nn(-c2ccccc2)c(C)c1-c1cc(C(=O)N/N=C/c2cccnc2)[nH]n1	Wee1 degr inh 19.4 | Wee1 stab conf inactive
O=C(Nc1nc(=O)c2ccccc2s1)c1ccc(Cl)cc1	none
CCn1cc(CN2CCC(O)(c3ccc(C)cc3)CC2)cn1	none (no result: p47phox inh, Furin inh, HSV augment, Wee1 degr inh)
O=S(=O)(c1ccc(N2CCC(c3ccc(Cl)cc3)=N2)cc1)N(CCO)CCO	Wee1 degr inh 11 | Wee1 stab conf inactive
Fc1ccc(C2c3[nH]c4ccccc4c3CCN2CCCn2cccn2)cc1 (centres undefined)	none
CCN(CC)CCCN1C(=O)C(=O)/C(=C(\O)c2ccc(C)cc2)C1c1ccncc1 (centres undefined)	none (no result: p47phox inh, Furin inh, HSV augment, Wee1 degr inh)
CCOC(=O)c1c(Nc2ccccc2OCCOC)n[nH]c1C	Wee1 degr inh 11 | Wee1 stab conf inactive

Screens (PubChem)
